Test results taken from PubChem BioAssay (NCATS).
Results filed as inconclusive are left out. A call without a number means that no potency is given here. Calls of active or inactive are those of the source. Unless noted, the call rests on the fitted dose curve; in most records, active means well fitted curve in the direction sought with a large enough effect; inconclusive means small, poorly fitted or top-dose-only effect, or another doubt; inactive means no such curve, though single readings can be large; an effect the other way counts as inactive or inconclusive.

Tests used:
[1] = system: Zika virus NS2B-NS3 protease; assay: Primary screen GU AMC qHTS for Zika virus inhibitors (AID 1347154); further: nearly all actives have a fitted effect of over 70% in size
Summary of the method: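 Fluorogenic AMC-substrate cleavage by noncovalent NS2B-NS3 protease complex (25 nM, pH 8.0 Tris buffer with Tween 20) followed for 15 minutes at room temperature (~20% conversion). Percent inhibition from ex340/em450 signal change, fitted by 4-parameter Hill equation.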

[2] = molecular target: Nucleoprotein (Lymphocytic choriomeningitis virus (strain Armstrong)) (UniProt P09992); assay: qHTS for Inhibitors of the Functional Ribonucleoprotein Complex (vRNP) of Lymphocytic Choriomeningitis Arenaviruses (LCMV): LCMV Primary Screen - GLuc reporter signal (AID 1347086; calls by dose curve; further: series mostly up to about 57 µM; nearly all actives have a fitted effect of over 70% in size)
Chain of Nucleoprotein (Lymphocytic choriomeningitis virus (strain Armstrong)) (P09992 whole entry, looked up): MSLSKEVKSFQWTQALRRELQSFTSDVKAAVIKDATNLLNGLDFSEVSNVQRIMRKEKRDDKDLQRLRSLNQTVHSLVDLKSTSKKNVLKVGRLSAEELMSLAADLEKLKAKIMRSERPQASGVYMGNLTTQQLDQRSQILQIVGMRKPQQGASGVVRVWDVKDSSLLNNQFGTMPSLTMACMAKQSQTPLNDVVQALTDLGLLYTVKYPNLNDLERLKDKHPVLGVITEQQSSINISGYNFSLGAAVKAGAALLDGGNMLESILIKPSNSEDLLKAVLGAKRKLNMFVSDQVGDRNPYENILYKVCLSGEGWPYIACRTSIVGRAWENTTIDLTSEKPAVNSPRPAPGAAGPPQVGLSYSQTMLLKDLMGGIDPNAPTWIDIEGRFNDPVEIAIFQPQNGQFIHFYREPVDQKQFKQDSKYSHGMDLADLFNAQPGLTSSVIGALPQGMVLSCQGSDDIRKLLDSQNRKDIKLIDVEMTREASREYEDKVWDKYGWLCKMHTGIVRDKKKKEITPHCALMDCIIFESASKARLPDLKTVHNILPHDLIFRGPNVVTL

[3] = molecular target: Metallo-beta-lactamase type 2 (Klebsiella pneumoniae) (UniProt C7C422); assay: qHTS to identify inhibitors of the New Delhi Metallo-beta-lactamase (NDM): assay validation screen against the NCATS LOPAC Collection (AID 1794843);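 further: nitrocefin turnover by NDM-1 measured as 485 nm absorbance at plateau; series mostly up to about 38 µM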
Chain of Metallo-beta-lactamase type 2 (Klebsiella pneumoniae) (C7C422 whole entry, looked up): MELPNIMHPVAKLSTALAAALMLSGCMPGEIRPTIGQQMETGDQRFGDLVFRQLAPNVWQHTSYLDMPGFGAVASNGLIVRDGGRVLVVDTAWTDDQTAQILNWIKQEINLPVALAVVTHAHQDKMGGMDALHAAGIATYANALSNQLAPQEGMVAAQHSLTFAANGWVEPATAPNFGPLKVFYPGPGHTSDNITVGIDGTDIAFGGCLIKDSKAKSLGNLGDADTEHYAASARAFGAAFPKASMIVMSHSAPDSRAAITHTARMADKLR
Summary of the method: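 NDM-1 at 2 nM final in 50 mM HEPES pH 7.0 with 1 uM ZnSO4 and 0.01% Tween20 was preincubated with library compounds in DMSO. Nitrocefin (50 uM stock) was then added, and absorbance at 485 nm was read at the kinetic plateau.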

Compound	Potency [1]	Potency [2]	outcome [3]
Cc1ccc2c(c1)C1(CCN(CCc3nc(-c4ccccc4)oc3C)CC1)OC(=O)N2	inactive		
C/C=C/CC(C)C(O)C1C(=O)NC(CC)C(=O)N(C)CC(=O)N(C)C(CC(C)C)C(=O)NC(C(C)C)C(=O)N(C)C(CC(C)C)C(=O)NC(C)C(=O)NC(C)C(=O)N(C)C(CC(C)C)C(=O)N(C)C(CC(C)C)C(=O)N(C)C(C(C)C)C(=O)N1C (stereo not drawn)		inactive	inactive
